The record followed here is PubChem BioAssay (Tox21).

The structures appear in SMILES notation. Inconclusive results are not listed. Unmarked numbers belong to inactive results. Active and inactive are the calls of the source. Calls follow the shape of the dose curve; as a rule, active = well fitted curve in the direction sought with a large enough effect in the repeat runs; inconclusive = weak or mixed curves; inactive = no such curve, though single readings can be large; an effect the other way counts as inactive or inconclusive.

Assay [1] can be described thus: A CellTox Green Cytotoxicity Assay to monitor cytotoxicity in HEK293 cells - 40 hour (AID 1224871). Also: nearly all actives have a fitted effect of over 45% in size. In short, it runs like this: (§1)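 Tox21 screen in HEK293: membrane-impermeant cyanine dye fluoresces on binding dead-cell DNA; compound pinned 5 h post-seeding, plates held at 37 C, signal read repeatedly through 40 h.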
Assay [2] is described as follows: qHTS RealTime-Glo MT Cell Viability Assay in HEK293 cells - 16 hour (AID 1224872). Also: top concentration of the series differs between compounds; nearly all actives have a fitted effect of over 50% in size. In short, it runs like this:
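Tox21 10K qHTS, HEK293, 600 cells/well, RealTime-Glo reagent co-dispensed with cells; 5 h preincubation, compound by pintool, 37 C, luminescence at 0–40 h.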
(In qHTS, concentration-response curves come from the screen itself.)

A short description of assay [3]: qHTS RealTime-Glo MT Cell Viability Assay in HepG2 cells - 8 hour (AID 1224873). Also: nearly all actives have a fitted effect of over 55% in size. An outline of the steps:
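HepG2 cells mixed with RealTime-Glo MT reagents (NanoLuc plus cell-permeant prosubstrate) were seeded at 600 cells/well, incubated 5 h at 37 C/5% CO2, then pinned with compounds in DMSO; nonlytic luminescence tracked viability during 40 h treatment.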

Assay [4] in a line: qHTS RealTime-Glo MT Cell Viability Assay in HEK293 cells - 40 hour (AID 1224874). Also: nearly all actives have a fitted effect of over 50% in size. The following applies: RealTime-Glo luminescence; max response: hits give low values. In short, it runs like this: (§2)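 HEK293 + NanoLuc + prosubstrate, 600 cells/well; 5 h, 37 C/5% CO2; compound 23 nL in DMSO by pintool; 37 C; luminescence read at 0, 8, 16, 24, 32 and 40 h time points.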
A short description of assay [5]: A CellTox Green Cytotoxicity Assay to monitor cytotoxicity in HEK293 cells - 24 hour (AID 1224875). Also: series mostly up to about 77 µM; nearly all actives have a fitted effect of over 45% in size. In short, it runs like this:
as §1

Assay [6] can be described thus: A CellTox Green Cytotoxicity Assay to monitor cytotoxicity in HepG2 cells - 16 hour (AID 1224876). Also: nearly all actives have a fitted effect of over 45% in size. An outline of the steps: (§3)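 Measurements at 0, 8, 16, 24, 32 and 40 h of treatment captured CellTox Green fluorescence in HepG2 cells that had been co-plated with reagent and preincubated 5 h at 37 C/5% CO2.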
A short description of assay [7]: qHTS RealTime-Glo MT Cell Viability Assay in HepG2 cells - 32 hour (AID 1224877). Also: nearly all actives have a fitted effect of over 55% in size. In short, it runs like this: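 Cells + NanoLuc/prosubstrate dispensed (600 cells/well) → 5 h at 37 C/5% CO2 → compounds in DMSO transferred → 40 h incubation at 37 C, luminescence read at 0, 8, 16, 24, 32, 40 h.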
Assay [8] is described as follows: A CellTox Green Cytotoxicity Assay to monitor cytotoxicity in HepG2 cells - 40 hour (AID 1224879). Also: nearly all actives have a fitted effect of over 40% in size. An outline of the steps: as §3
Assay [9] can be described thus: qHTS RealTime-Glo MT Cell Viability Assay in HEK293 cells - 0 hour (AID 1224880). Also: nearly all actives have a fitted effect of over 45% in size. Also: potency is read from the fitted curve at half-maximal effect. As to activity change, negative = cytotoxicity: top concentration of the series differs between compounds. An outline of the steps:
as §2

Assay [10] can be described thus: A CellTox Green Cytotoxicity Assay to monitor cytotoxicity in HepG2 cells - 24 hour (AID 1224878). Also: nearly all actives have a fitted effect of over 45% in size. In short, it runs like this: as §3
% is scaled to controls: 0 for no effect and ±100 for the full control effect.

For the compound `O=C1OC(=O)C2CCCCC12` (configuration not stated), the Potency entry in assay [1], in assay [2], in [3], in [5], in [6] and in [7] was “inactive” each time. Further, the Potency entry in [8] and in assay [9] was “inactive” in each case. In addition, the max response in assay [4] is 1.13%.
Regarding `CC(=O)CC(C)(C)C1CCCCC1`, the Potency result in assay [1], in assay [2], in [3], in assay [5], in assay [6] and in assay [7] was “inactive” in each case. The Potency result in assay [10], in assay [8] and in assay [9] was “inactive” each time. Moreover, in [4], the max response is 9.93%.
Take `COCCCOCCCOC`: the Potency result in assay [1], in assay [2], in assay [3], in [5], in [6] and in [7] was “inactive” in each case. Moreover, the Potency entry in assay [9] is “inactive”. The max response in assay [4] is 6.62%.
Regarding `C=C(C)CS(=O)(=O)O`, the Potency entry in [1], in assay [2], in assay [3], in [5], in assay [6] and in assay [7] was “inactive” throughout. Besides, the Potency entry in [8] is “inactive”. Moreover, the max response in assay [4] was -0.0402%.
Take `NS(=O)(=O)c1ccccc1Cl`: the Potency entry in [1], in assay [2], in [3], in assay [5], in assay [6] and in assay [7] was “inactive” throughout. Also, the Potency result in assay [8] and in assay [9] was “inactive” each time. Also, the max response in assay [4] is -11.8%.
For `C=C1CC[C@H]2C[C@@H]1C2(C)C`, the Potency entry in assay [1], in [2], in assay [3], in [5], in assay [6] and in assay [7] was “inactive” each time. Besides, the Potency result in [10], in assay [8] and in assay [9] was “inactive” each time. Besides, the max response in [4] is 5.42%.
`O=C(O)CN(CCOCCOCCN(CC(=O)O)CC(=O)O)CC(=O)O`: the cytotoxicity increase is 0.853% [at 0.29 µM] in assay [1], -23.6% [at 0.29 µM] in assay [6] and -20% [at 0.29 µM] in assay [8]. The activity change, negative = cytotoxicity in assay [2] is -0.382% [at 0.29 µM]. In assay [3], the viability change, negative = cytotoxic was -0.725% [at 0.29 µM]. Besides, the max response in [4] was 6.77%. In addition, the activity change in assay [5] is 5.13% [at 0.29 µM, hits give high values]. In assay [7], the activity change, negative = cytotoxic is 3% [at 0.29 µM].
Regarding `COc1c(N2C[C@@H]3CCCN[C@@H]3C2)c(F)cc2c(=O)c(C(=O)O)cn(C3CC3)c12`, the Potency result in [1], in assay [2], in assay [3], in assay [5], in assay [6] and in [7] was “inactive” throughout. Further, the Potency entry in [10], in assay [8] and in [9] was “inactive” throughout. The max response in [4] was -3.41%.
Regarding `COC(=O)c1ccc(C)cc1C1=NC(C)(C(C)C)C(=O)N1` (configuration not stated), the Potency result in [1], in assay [2], in assay [3], in assay [5], in [6] and in assay [7] was “inactive” in each case. The Potency result in assay [8] and in [9] was “inactive” each time. Moreover, the max response in [4] is 5.2%.
`CC(=O)CC(C)C`: the Potency entry in assay [1], in assay [2], in assay [3], in [5], in [7] and in assay [10] was “inactive” each time. In addition, the Potency result in assay [8] is “inactive”. In addition, the max response in [4] is 14.5%.
`Cc1cc(O)cc2c1O[C@](C)(CCC[C@H](C)CCC[C@H](C)CCCC(C)C)CC2`: the Potency entry in [1], in [2], in assay [3], in assay [5], in assay [6] and in assay [7] was “inactive” each time. Besides, the Potency entry in assay [10], in assay [8] and in assay [9] was “inactive” throughout. Also, the max response in assay [4] is 5.25%.
Regarding `CCOC(=O)c1cccc(N)c1`, the Potency entry in assay [1], in assay [2], in assay [3], in assay [5], in assay [6] and in assay [7] was “inactive” in each case. Further, the Potency entry in [10], in [8] and in [9] was “inactive” throughout. In [4], the max response was 3.26%.
In the case of `CCCCCCOC(=O)CCCCC(=O)OCCCCCC`, the Potency entry in assay [1], in [2], in assay [3], in assay [5], in assay [6] and in [7] was “inactive” each time. In addition, the Potency result in assay [8] and in assay [9] was “inactive” throughout. For the same compound, the max response in assay [4] is 7.23%.
In the case of `CC(=O)OCC(=O)[C@@]1(O)CCC2C3CCC4=CC(=O)CC[C@]4(C)C3[C@@H](O)C[C@@]21C` (some centres not stated), the Potency result in [1], in assay [2], in assay [3], in assay [5], in [6] and in assay [7] was “inactive” throughout. The Potency result in assay [10] and in [8] was “inactive” throughout. In addition, the max response in assay [4] was -13.4%. In addition, the Potency in assay [9] is 8.49 µM (active).
With `Nc1ccc(S(=O)(=O)Nc2ccnn2-c2ccccc2)cc1`, in assay [1], the Potency entry is “inactive”. The activity change, negative = cytotoxicity is 9.13% [at 15.8 µM] in [2] and 3.82% [at 15.8 µM] in assay [9]. Also, in assay [3], the viability change, negative = cytotoxic was -7.88% [at 15.8 µM]. The max response in assay [4] is 3.19%. The activity change in assay [5] is 1.21% [at 15.8 µM, hits give high values]. The values for the cytotoxicity increase in assay [6] and in assay [8] were 2.84% [at 15.8 µM] and 1.49% [at 15.8 µM], respectively. In assay [7], the activity change, negative = cytotoxic is 1.3% [at 15.8 µM].
